# Compound activity as filed in PubChem BioAssay.
# KLF5 inhibitor: kruppel-like factor 5 inhibition | DLD-1 KLF5 promoter-luciferase reporter, luminescence | inhibition, % at 5 µM | 0.23% of 290,000 active | AID 1700;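 active means inhibition above a per-plate limit of that plate's mean compound inhibition plus 3 SD, cut at about 60% in these data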;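 further: 0% = DMSO wells and 100% = LY294002 at 200 µM; higher means less KLF5 promoter-driven luciferase light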
# Ba/F3 V617F tox: lowers viability of Ba/F3 cells expressing EpoR and JAK2V617F. inhibition, % at 5.6 µM. AID 1446. ATP luminescence. 1.1% of 220,000 active;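 active means inhibition above the campaign mean plus 3 SD over all tested compounds, cut at about 24% in these data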;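 further: cytokine-independent growth of Ba/F3 cells driven by EpoR plus mutant JAK2; 0% = DMSO-treated cells and 100% = JAK inhibitor I control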
# BaF3 tox: reduces parental Ba/F3 cell viability, JAK2V617F counter-screen. AID 1486. 1.1% of 220,000 active. CellTiter-Glo ATP luminescence. inhibition, % at 5.6 µM;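 active means inhibition above a per-campaign cutoff, the mean inhibition of all tested compounds plus 3 SD, cut at about 27% in these data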;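 further: 0% = DMSO wells and 100% = JAK Inhibitor I control wells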
# APP 5UTR inh: APP translation inhibition. AID 1285. inhibition, % at 2 µM. SH-SY5Y APP 5'UTR-luciferase reporter, luminescence. 0.82% of 190,000 active;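 active means inhibition above a set limit, derived from the sample mean plus 3 SD, cut at about 45% in these data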
# IEC-6 cytotox: kills IEC-6 intestinal cells in KLF5 counter-screen; IEC-6 cytotoxicity, luminescence viability; inhibition, % at 5 µM; 0.78% of 290,000 active;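 further: 0% = plate median of test compound wells and 100% = cytotoxic reference compound wells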
# IEC-6 tox confirm: IEC-6 cytotoxicity, confirmation assay. 63% of 1,900 active. IEC-6 rat intestinal epithelial viability, luminescence. inhibition, % at 5 µM. shares compounds with IEC-6 cytotox;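 further: 0% = vehicle and 100% = reference cytotoxic drug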
# An asterisk follows results filed as active; / = not tested or not shown. Shown are actives, neighbours in structure and some others; about 1.8% of the full set was active somewhere. Unless noted, no stated cut-off is given here; in the data, active means inhibition above about 22%; inactive means the rest.
SMILES,KLF5 inhibitor,Ba/F3 V617F tox,BaF3 tox,APP 5UTR inh,IEC-6 cytotox,IEC-6 tox confirm
Cc1ccc(-n2nc3c(c2NC(=O)C(C)(C)C)CS(=O)(=O)C3)cc1,-10,/,/,/,-1,/
O=C(Nc1ccc(S(=O)(=O)N2CCCCCC2)cc1)c1[nH]ncc1[N+](=O)[O-],-1,/,/,/,29*,7
CCOc1c(Br)cc(CNc2ccc3c(c2)OCCO3)cc1OC,55,80*,77*,94*,76*,54*
COc1ccc(/C=N/NC(=O)c2cc3c(OC)ccc(OC)c3[nH]2)cc1O,59,/,/,/,40*,20
COc1ccc(/C=N\NC(=O)COc2ccc(Cl)cc2Cl)c(C(=O)O)c1OC,-21,0,4,4,-1,/
CCOc1ccccc1N(CC(=O)NCc1ccco1)C(=O)CCC(=O)Nc1nccs1,-12,/,/,/,-4,/
O=C(NCCCN1CCCC1=O)c1sc2ccccc2c1Cl,-57,/,/,/,2,/
COc1ccc(C(=O)N/C(=C\c2ccco2)C(=O)OCc2ccco2)cc1,-15,-4,-3,/,-11,/
CCOC(=O)c1ccc(N2CCOCC2)c(NC(=O)c2c(-c3ccccc3)noc2C)c1,50,75*,54*,/,61*,50*
CS(=O)(=O)c1ncc(Cl)c(C(=O)Nc2ccc(OC(F)F)cc2)n1,-6,/,/,/,99*,29*
COc1ccc(-n2c(-c3ccc(Br)cc3)n[nH]c2=S)cc1,-3,/,/,/,-3,/
Clc1ccc2c(NCc3cccs3)ncnc2c1,-11,/,/,/,5,/
Cc1ccc(NC(=O)C2CCN(S(=O)(=O)c3ccc4c(c3)NC(=O)C(C)S4)CC2)cc1Cl (stereo not drawn),-4,/,/,/,22*,4
Cc1ccc2[nH]c(-c3ccccc3)cc(=O)c2c1,57,86*,81*,91*,88*,57*
COc1ccc(-c2csc(NC(=O)c3ccoc3C)n2)cc1,-56,-2,2,-47,-3,/
CC1=C(C(=O)OCc2ccc3c(c2)OCO3)C(c2ccc(Cl)cc2)NC(=O)N1 (stereo not drawn),54,74*,76*,78*,82*,72*
Cc1ccc(Cn2nnnc2CN2CCC(c3nc4ccc(Cl)cc4[nH]3)CC2)cc1,46,92*,82*,68*,88*,54*
NS(=O)(=O)c1ccc(NC(=O)CCC2CCCCC2)cc1,9,0,2,0,0,/
COc1ccc(N(C(=O)c2ccncc2)S(=O)(=O)c2ccccc2)cc1,-4,/,/,/,-1,/
CCOC(=O)CCNC(=O)c1ccc2nc(C3CCCCC3)oc2c1,-17,/,/,/,2,/
Cc1ccccc1NC1=C/C(=N\S(=O)(=O)c2ccc(C(=O)O)cc2)c2ccccc2C1=O,-17,/,/,/,16,/
CCc1ccc(OC)c(S(=O)(=O)Nc2ccc(Cc3ccncc3)cc2)c1,1,/,/,/,25*,13
COc1ccc(C2=NOC(C(=O)NCc3ccco3)C2)cc1 (stereo not drawn),15,-1,3,25,25*,35*
CC1CC(C)CN(CCCNC(=O)c2ccc3nc(N4CCCCC4)sc3c2)C1 (stereo not drawn),-114,/,/,/,27*,2
O=C(O)c1ccc(N2C(=O)CC(N3CCN(c4cccc(C(F)(F)F)c4)CC3)C2=O)cc1 (stereo not drawn),-30,/,/,/,-1,/
SMILES,KLF5 inhibitor,Ba/F3 V617F tox,BaF3 tox,APP 5UTR inh,IEC-6 cytotox,IEC-6 tox confirm
Cc1ccc([C@@H]2[C@@H]3C(=O)N(C)C(=O)[C@@H]3[C@]3(C)C(=O)N(Cc4ccc(-c5ccccc5)cc4)CC(=O)N23)o1,-20,/,/,/,-3,/
Cc1cc2[nH]c(=O)c(=O)[nH]c2cc1S(=O)(=O)Nc1cccc(C)c1C,11,/,/,/,6,/
Cc1ccsc1/C=N/NC(=O)c1cc(-c2ccncc2)nc2ccccc12,61,71*,75*,94*,72*,58*
CCOc1ccccc1CNS(=O)(=O)c1ccc(-c2cnc(C3CC3)o2)cc1,35,/,/,/,75*,55*
CC(=O)NC(c1ccc(Cl)cc1Cl)c1ccc2cccnc2c1O (stereo not drawn),59,/,/,/,49*,73*
N#C/C(=C\c1ccc(OC(=O)c2ccc(Cl)s2)cc1)c1nc2ccccc2[nH]1,-7,1,2,-39,2,/
O=C(Nc1ccc(-n2cccn2)cc1)C1CCCCN1Cc1cccc2c1OCO2 (stereo not drawn),39,/,/,/,54*,37*
O=C(CN1CCN(Cc2ccccc2)CC1)N=Nc1c(O)[nH]c2ccccc12,-8,-1,6,9,23*,6
Cc1ccc(NC(=O)C2c3ccccc3Oc3ccccc32)nc1,-14,1,13,11,46*,41*
OC(c1ccc(F)cc1)(C1CCCCC1)C(CN1CCOCC1)c1ccccc1 (stereo not drawn),-14,/,/,/,-7,/
NNC(=O)c1cc(-c2cccs2)nc2ccccc12,26,4,4,/,32*,3
CN1CC(=O)N2C(c3cccc([N+](=O)[O-])c3)c3[nH]c4ccccc4c3C[C@H]2C1=O (stereo partly drawn),32,/,/,/,34*,14
COc1ccc(OC)c(S(=O)(=O)N2CCN(C(=O)CCc3ccccc3)CC2)c1,-47,/,/,/,6,/
O=C(Nc1cnccn1)C1c2ccccc2Oc2ccccc21,-9,-3,3,11,0,/
Cc1ccc(NC(=O)c2nc(S(=O)(=O)Cc3ccccc3)ncc2Cl)cc1,13,/,/,/,97*,19
NCCNc1ccc([N+](=O)[O-])c(NC2CC2)c1,-9,-2,3,3,-5,/
Cc1ccc(NC(=S)NC(NC(=O)c2ccco2)C(Cl)(Cl)Cl)cc1 (stereo not drawn),-20,2,3,12,-1,/
CCOc1ccc(-c2cc(C(=O)N/N=C(\C)c3cccnc3)c3ccccc3n2)cc1,-19,/,/,/,36*,11
Fc1ccc2[nH]c3c(NCc4ccccc4)ncnc3c2c1,-8,/,/,/,33*,30*
CCOC(=O)c1c(C)[nH]c(C(=O)N/N=C/c2ccc(OC)c(OC)c2)c1C,36,/,/,/,62*,49*
Cc1cc(Br)c2c(c1)C(O)(N1CCCCC1C)C(=O)N2 (stereo not drawn),-15,-3,0,-34,10,/
COc1ccccc1-c1nnc(Nc2nc3c(OC)cccc3s2)o1,59,72*,76*,87*,69*,73*
NNC(=O)c1cc2sccc2s1,22,80*,78*,/,63*,6
CC(=O)Nc1ccc2c(c1)CCCC2=O,-4,-1,5,/,2,/
NC1=C(Br)C(=O)c2ccccc2C1=O,-17,5,-1,/,29*,12
Cc1ccccc1CS(=O)(=O)c1ncc(Cl)c(C(=O)Nc2ccc(F)cc2)n1,9,/,/,/,61*,10
c1ccc(Nc2nc(-c3cccnc3)cs2)nc1,-185,1,2,-194,-5,/
Nn1cnnc1N/N=C/c1ccc(Cl)c([N+](=O)[O-])c1,-21,2,3,-2,52*,2
CCOc1ccccc1NC(=O)Cn1nnc(C(=O)NCc2ccc3c(c2)OCO3)c1N,51,/,/,/,51*,28*
